Assay results published in the supplement of paper PMC9262897, “Low-cost anti-mycobacterial drug discovery using engineered E. coli” (Nature Communications, 2022).
Counter-ions that a name gives are not always drawn. ± gives the standard deviation of the averaged measurements.

Tested on: E. coli TESEC Mtb Alr
Test: growth (OD600 after 10 h); higher = more growth (less inhibition)
Details: compound 0.1 mM
Method: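 TESEC Mtb Alr E. coli, or the Alr+ wild-type control, in 384-well plates with Prestwick library compounds at 0.1 mM and 1% DMSO, across arabinose induction levels of 1E3 to 1E7 nM. Growth is read as OD600 after 10 h at 37 °C in triplicate biological replicates.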

[1] = arabinose 1000 nM, raw OD600 reference: median of DMSO wells 0.294, cell-free background 0.041
[2] = arabinose 10000 nM, raw OD600 reference: median of DMSO wells 0.264, cell-free background 0.041
[3] = arabinose 100000 nM, raw OD600 reference: median of DMSO wells 0.201, cell-free background 0.041
[4] = arabinose 1000000 nM, raw OD600 reference: median of DMSO wells 0.193, cell-free background 0.041
[5] = arabinose 10000000 nM, raw OD600 reference: median of DMSO wells 0.146, cell-free background 0.041

Structure (SMILES) | growth [1] | growth [2] | growth [3] | growth [4] | growth [5]
COc1cc2nc(N3CCN(C(=O)C4CCCO4)CC3)nc(N)c2cc1OC (stereo not given) [Terazosin hydrochloride] | 0.292 ± 0.0061 | 0.2762 ± 0.00084 | 0.139 ± 0.0052 | 0.138 ± 0.0066 | 0.144 ± 0.0038
COc1cc(-c2ccc(=O)[nH]n2)ccc1OC(F)F [Zardaverine] | 0.173 ± 0.0042 | 0.188 ± 0.013 | 0.17 ± 0.021 | 0.171 ± 0.0067 | 0.147 ± 0.0091
CN(CCCN1c2ccccc2CCc2ccccc21)CC(=O)c1ccc(Cl)cc1 [Lofepramine] | 0.199 ± 0.0064 | 0.127 ± 0.0072 | 0.194 ± 0.0099 | 0.0713 ± 0.0042 | 0.159 ± 0.0095
O=C1CN2Cc3c(ccc(Cl)c3Cl)N=C2N1 [Anagrelide] | 0.2815 ± 0.0021 | 0.281 ± 0.0097 | 0.191 ± 0.0049 | 0.209 ± 0.011 | 0.142 ± 0.005
C=CC1=C(C(=O)O)N2C(=O)[C@@H](NC(=O)/C(=N\OCC(=O)O)c3csc(N)n3)[C@H]2SC1 [Cefixime] | 0.0377 ± 0.0006 | 0.0408 ± 0.00017 | 0.03693 ± 0.00032 | 0.0407 ± 0.00045 | 0.04003 ± 0.00021
O=C(O)CCC(=O)c1ccc(-c2ccccc2)cc1 [Fenbufen] | 0.232 ± 0.013 | 0.229 ± 0.0062 | 0.137 ± 0.0052 | 0.128 ± 0.0089 | 0.127 ± 0.0092
C=Cc1c(C)c2cc3nc(cc4[nH]c(cc5nc(cc1[nH]2)C(C)=C5CCC(=O)O)c(CCC(=O)OC)c4C)[C@@]1(C)C3=CC=C(C(=O)OC)C1C(=O)OC.C=Cc1c(C)c2cc3nc(cc4[nH]c(cc5nc(cc1[nH]2)C(C)=C5CCC(=O)OC)c(CCC(=O)O)c4C)[C@@]1(C)C3=CC=C(C(=O)OC)C1C(=O)OC (stereo not given in full) [Verteporfin] | 0.356 ± 0.011 | 0.289 ± 0.0059 | 0.443 ± 0.0078 | 0.179 ± 0.0041 | 0.218 ± 0.0072
CCN(CC)CCNC(=O)c1cc(S(C)(=O)=O)ccc1OC [Tiapride hydrochloride] | 0.295 ± 0.01 | 0.263 ± 0.0064 | 0.213 ± 0.016 | 0.184 ± 0.0024 | 0.149 ± 0.0067
